Experimental data: PubChem BioAssay (NCI)
Values joined by “and” are separate entries in the source; they are usually repeats but may differ in a detail not shown here. Equal values may be shown once. This is part of a sample that, as a whole, favours compounds with a hit. Of some 83,000 tested, about 20% had one in any assay.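 Each cell line was grown in a 96-well plate and treated with one concentration of compound for 48 hours. Values below 10 were considered active.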 A number with no mark means an inactive call. Active and inactive are the calls of the source.

What follows are compounds tested on MDA-MB-468 breast (assay: NCI-60 one-dose screen, 48 h (100 = growth as untreated, 0 = no growth, -100 = all killed)). Conditions: 10 µM unless noted.

Structure (SMILES) | growth
N#CC1=C(N)Oc2c(sc3c(Br)cccc23)C1c1ccc([N+](=O)[O-])cc1 (stereo not given) | 42.2%
COc1cc2cc(Oc3ccc(NC(=O)Nc4ccc(F)c(C(F)(F)F)c4)cc3)c(C)nc2cc1OCCN1CCCCC1 | 71.3%
COc1cc(CNC(=O)CCCC/C=C/C(C)C)ccc1O | 94.6% and 98.5%
CCCCCCCCCCCCCCCC(=O)NS(=O)(=O)OC[C@H]1O[C@@H](n2cnc3c(N)ncnc32)[C@H](O)[C@@H]1O | -51.5% (active)
O=S(=O)(Nc1ccsc1-c1nc(-c2ccccc2)no1)c1cc(Cl)cc(Cl)c1 | 88.6%
CCCCN1CCN(c2ccc3nc(-c4ccc5nc(-c6ccc(OC)c(OC)c6)[nH]c5c4)[nH]c3c2)CC1 | -74.9% (active)
CCOCCNC1=C(Cl)C(=O)c2ccccc2C1=O | 94.7%
CCOC(=O)Nc1ccc2c(c1)C(=O)N(CCOC)c1ccccc1O2 | 20.2%
COc1ccc(-c2nc3ncccn3c2-c2nnc(-c3ccc(F)cc3)o2)cc1 | 100%
Cc1c(C(N)=O)sc2c1c(=O)n(Cc1ccccc1)c1nnc(-c3ccc(Br)cc3)n21 | 29.8%
COc1cc2c(cc1OC)C(C(CCCCCC(CCC(C)C)C1NCCc3cc(OC)c(OC)cc31)CCC(C)C)NCC2 (stereo not given) | -87.1% (active)
COc1cc(OCc2cccc(-c3ccc4c(c3)OCCO4)c2C)cc(OC)c1C=O | 21.8%
Cc1nc(O)cc(=O)[nH]1 | 113%
CCCCc1ccc(C(N)=O)nc1 | 85%
COc1ccc(C2=NN(C(=O)c3cc(-c4ccc(C)cc4)nc4ccccc34)C(c3cc(-c4ccccc4)nn3-c3ccccc3)C2)cc1 (stereo not given) | 98.1%
Oc1c(Cl)cc(Cl)c(Cl)c1CNCCNCc1c(O)c(Cl)cc(Cl)c1Cl | 2.91% (active)
CCCCC/C(=C\c1ccccc1)C1OC(C)C(C)O1 (stereo not given) | 98.8%
Cc1nc(N/N=C/c2cn(-c3ccccc3)nc2-c2cc3ccccc3oc2=O)sc1N=Nc1ccccc1 | 89.7%
N#Cc1c(N)nn(C(=O)c2ccc(NC(=O)c3ccccn3)cc2)c1-c1ccc(Cl)cc1 | -29.3% (active)
CS(=O)(=O)c1nccc(-c2c(-c3cccc(OCc4ccc(F)cc4)c3)nc3sccn23)n1 | -63.6% (active)

Structure (SMILES) | growth
O=C(N/N=C\c1cc(Cl)ccc1[N+](=O)[O-])c1ccco1 | 58.5%
O=S(=O)(NCCNc1nccc(-c2c(-c3ccc(F)c(O)c3)nc3sccn23)n1)c1ccc(Cl)cc1 | 19.5%
COc1ccc(-n2c(SCC(=O)Nc3ccc(-c4nc5ccccc5[nH]4)cc3)nc3ccccc3c2=O)cc1 | -88.2% (active)
Cc1ccc2[nH]c(=O)c3c(c2c1)Oc1ncn2nc(-c4ccco4)nc2c1C3c1ccc(Cl)cc1 (stereo not given) | 96.4%
Cc1cc2c(c(=O)o1)C(c1ccc(OC(=O)N3CCOCC3)cc1)C(C#N)=C(N)O2 (stereo not given) | 119%
CCOC(=O)C(CC(c1ccccc1)N1CCCCC1)[N+](=O)[O-] (stereo not given) | 49.7%
COc1ccc(-c2ccc(-c3ccc(C(=N)N)s3)s2)cc1 | -75.9% (active)
CC[C@H](C)[C@H]1NC(=O)[C@@H]([C@H](O)C(C)C)NC(=O)[C@@H](C)N(C)C(=O)[C@H](C)N(C)C(=O)[C@H](CC(C)C)NC(=O)[C@H](CC(C)C)N(C)C(=O)[C@H](C)N(C)C1=O | -5.6% (active)
COc1ccc2nc3c(cc2c1)C(=O)CC(C(F)(F)F)C3 (stereo not given) | 35.6%
CCCCCCCCOc1ccc(/C=N/Nc2cc(C)nc3ccc(Cl)cc23)cc1 | -49.9% (active)
O=S(=O)(Nc1ccc2c(c1)OC(F)(F)O2)c1ccc(-c2cnc(C3CC3)o2)cc1 | 15.3%
CCCCNNC(=O)c1ccc(Br)cc1 | 60.1%
CC1OC(OC2C(OC3CCC4(C)C(CCC5(C)C4CC=C4C6CC(C)(C)CCC6(CO)C(O)CC45C)C3(C)C)OC(C(=O)O)C(OC3OC(COC4OC(CO)C(O)C(O)C4O)C(O)C(O)C3O)C2O)C(O)C(O)C1O (stereo not given) | -80.5% (active)
CCCCCCNC(=O)Oc1ccc(/C(=C(\C)c2ccc(Cl)cc2)c2ccc(OCCN3CCCCC3)cc2)cc1 | 25.1%
CC1CCC(=O)N1c1ccc(N)cc1 (stereo not given) | 115%
CN1C[C@@H](c2ccc(Cl)cc2)[C@]2(NC(=S)N(c3ccc(F)c(Cl)c3)C2=O)[C@@]12C(=O)NC1C=CC(Cl)=C[C@H]12 (stereo not given in full) | 48.8%
COc1ccc(-n2nc(C(=O)Nc3ccc(F)cc3)nc2-c2cc(OC)c(OC)c(OC)c2)cc1 | 91.9%
CC(=O)[C@H]1CC[C@]2(C)[C@@H]1CC[C@@H]1[C@@]3(C)C/C(=C/c4cccnc4)C(=O)C(C)(C)[C@@H]3CC[C@]12C | 60.3%
COc1cccc(-c2cnco2)c1OCc1c(C)c(COc2c(OC)cccc2-c2cnco2)c(C)c(COc2c(OC)cccc2-c2cnco2)c1C | 59%
Oc1ccc(-c2[nH]c3ccccc3c2-c2nc3ccccc3o2)cc1 | 26.1%
